Several values for one entry are separate records, joined by “and”; a condition that tells them apart may be missing. Equal entries are not always repeated. Records with an inconclusive call do not appear. Activity calls are given as the source filed them. Unless noted, the rule behind the calls is not given here.
Key:
[1] = target: Androgen receptor (Homo sapiens) (UniProt P10275); assay: qHTS assay for small molecule agonists of androgen receptor signaling (AID 588515; active = well fitted curve in the direction sought with a large enough effect in the signal ratio, with a control signal flat; the % refers to the signal ratio; note: % is set by controls: 0 for no effect and ±100 for the full control effect); conditions: AR-UAS-bla HEK293, beta-lactamase ratio, agonist 16 h; stronger effect = higher value
How it was run: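 Stimulation of an AR-responsive β-lactamase reporter in GripTite HEK293 cells was measured after 16 h compound exposure at 37 °C, via CCF4 fluorescence after 2 h RT. EC50 from Hill fits, normalized to R1881 at 30 nM.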

[2] = target: Androgen receptor (Homo sapiens) (UniProt P10275); assay: qHTS assay for small molecule antagonists of androgen receptor signaling (AID 588516; active = well fitted curve in the direction sought with a large enough effect in the signal ratio, with a control signal flat, not every such curve was filed as active; the % refers to the signal ratio; note: % is set by controls: 0 for no effect and ±100 for the full control effect); conditions: AR-UAS-bla HEK293, beta-lactamase ratio, antagonist mode, 16 h; series mostly up to 76.8 µM
How it was run: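 AR-UAS-bla-GripTite HEK 293 cells (2000/well, 5 h at 37 C) received compound titrations, then R1881 at 10 nM final; after 16 h at 37 C, CCF4 dye 2 h RT, beta-lactamase fluorescence read; IC50 from Hill fits.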

[3] = qHTS assay for small molecule antagonists of peroxisome proliferator-activated receptor delta signaling (AID 588535; active = well fitted inhibition curve with a large enough effect in the signal ratio, with a control signal flat, not every such curve was filed as active; the % refers to the signal ratio;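 for max response: cells co-treated with a PPAR-delta agonist as stimulator during compound exposure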); conditions: HEK293T PPARd-UAS-bla, beta-lactamase FRET ratio, 18 h; 460 nm channel
How it was run: (§1)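 Compounds tested in titration on PPAR-delta-UAS-bla HEK293T cells grown in charcoal/dextran-stripped serum (2%); beta-lactamase activity read via CCF4 emission at 460 and 530 nm.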

[4] = target: Peroxisome proliferator-activated receptor delta (Homo sapiens) (UniProt Q03181); assay: as above; conditions: HEK293T PPARd-UAS-bla, beta-lactamase FRET ratio, 18 h; series mostly up to 76.7 µM
How it was run: as §1

[5] = target: Vitamin D3 receptor (Homo sapiens) (UniProt P11473); assay: qHTS assay for small molecule agonists of vitamin D receptor signaling (AID 588543; calls by dose curve;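 note: 0% = DMSO basal and 100% = reference agonist control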); conditions: HEK293T VDR-UAS-bla, beta-lactamase ratio, 16 h; series mostly up to 76.8 µM
How it was run: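 GeneBLAzer VDR-UAS-bla HEK293T cells in 2% charcoal-stripped FBS medium were dosed with compound titrations for 16 h at 37 °C; CCF4 β-lactamase readout (405 nm ex, 460/530 nm em). EC50 and efficacy from Hill fits, normalized to 50 nM calcitriol (100%) and DMSO (0%).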

[6] = target: Thyroid hormone receptor beta (Homo sapiens) (UniProt P10828); assay: qHTS assay for small molecule antagonists of thyroid hormone receptor beta signaling (AID 588547; active = well fitted inhibition curve with a large enough effect in the signal ratio, with a control signal flat, not every such curve was filed as active; the % refers to the signal ratio;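 note: cells stimulated with 0.4 nM T3 agonist during compound exposure; % is set by controls: 0 for no effect and ±100 for the full control effect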); conditions: TR-UAS-bla HEK293, beta-lactamase ratio, antagonist mode, 18 h
How it was run: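 TR-UAS-bla GripTite HEK293 cells in 2% charcoal/dextran FBS medium were preincubated 4 h at 37 C, given compound (0.59 nM to 92 uM) plus 0.4 nM T3 (final) for 18 h, then CCF4 for 2 h at RT; Hill fit gave IC50.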

[7] = qHTS assay for small molecule activators of the nuclear factor-kappa B (NF-kB) signaling pathway (AID 651749; active = well fitted activation curve with a large enough effect in the signal ratio; the % refers to the signal ratio; note: % of control where 0% means no effect); conditions: NF-kB-bla ME-180 cells, beta-lactamase FRET ratio, 16 h; activation: stronger effect = higher value
How it was run: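 Beta-lactamase reporter expression, controlled by NF-kB response elements in ME-180 cells, was quantified fluorometrically via FRET disruption; cells at 2,000/well had been incubated with 23 nL test compound for 16 hr.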

[8] = qHTS assay for small molecule activators of the human pregnane X receptor (PXR) signaling pathway (AID 720659); conditions: DPX-2 HepG2 CYP3A4-luciferase, 24 h; series mostly up to 92.3 µM; note: 0% is about no effect
[9] = qHTS assay for small molecule agonists of the antioxidant response element (ARE) signaling pathway (AID 651741; active = well fitted activation curve with a large enough effect in the signal ratio; the % refers to the signal ratio; note: potency is the fitted concentration of half-maximal effect; for activation: % of control where 0% means no effect); conditions: HepG2 ARE-bla reporter, beta-lactamase FRET ratio, 16 h; series mostly up to 96 µM
How it was run: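 Beta-lactamase reporter expression driven by the antioxidant response element in HepG2 cells was detected by fluorescence with LiveBLAzer B/G FRET substrate (2 h, room temperature) following 16 h compound treatment at 37 C.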

[10] = target: Bile acid receptor (Homo sapiens) (UniProt Q96RI1); assay: qHTS assay for small molecule antagonists of farnesoid X receptor signaling (AID 588526; calls by dose curve; note: % is set by controls: 0 for no effect and ±100 for the full control effect); conditions: HEK293T FXR-UAS-bla, beta-lactamase ratio, antagonist mode; series mostly up to 76.7 µM
How it was run: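 Concentration-response titrations were fitted to the Hill equation for half-maximal inhibition and maximal response, with data normalised to 50 uM chenodeoxycholic acid and DMSO control wells. Cells: FXR-UAS-bla HEK293T, dialyzed FBS.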

[11] = target: Glucocorticoid receptor (Homo sapiens) (UniProt P04150); assay: qHTS assay for small molecule agonists of glucocorticoid receptor signaling (AID 588532; active = well fitted curve in the direction sought with a large enough effect in the signal ratio, with a control signal flat; the % refers to the signal ratio;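 note: 100% = dexamethasone at 0.1 µM and 0% = DMSO only wells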); conditions: HeLa MMTV-bla, beta-lactamase ratio, agonist, 18 h; activation: stronger effect = higher value, percent of dexamethasone control, DMSO zero
How it was run: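 Titration series, up to 92 uM, applied to GRE-bla HeLa cells for 18 h at 37 C. Detection by CCF4 FRET substrate after 2 h at RT.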

[12] = target: Bile acid receptor (Homo sapiens) (UniProt Q96RI1); assay: qHTS assay for small molecule agonists of farnesoid X receptor signaling (AID 588527; calls by dose curve;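 note: 0% = vehicle basal and 100% = reference agonist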); conditions: HEK293T FXR-UAS-bla, beta-lactamase ratio, 16 h; activation: stronger effect = higher value
How it was run: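 Agonist-mode beta-lactamase reporter in GeneBLAzer FXR-UAS-bla HEK293T cells, titration up to 92 uM, 16 h exposure at 37 C, CCF4 fluorescence. Response scaled to DMSO (0%) and 100 uM chenodeoxycholic acid (100%), then Hill-fitted for EC50 and efficacy.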

Peroxisome proliferator-activated receptor delta (Homo sapiens), sequence (Q03181 whole entry, looked up): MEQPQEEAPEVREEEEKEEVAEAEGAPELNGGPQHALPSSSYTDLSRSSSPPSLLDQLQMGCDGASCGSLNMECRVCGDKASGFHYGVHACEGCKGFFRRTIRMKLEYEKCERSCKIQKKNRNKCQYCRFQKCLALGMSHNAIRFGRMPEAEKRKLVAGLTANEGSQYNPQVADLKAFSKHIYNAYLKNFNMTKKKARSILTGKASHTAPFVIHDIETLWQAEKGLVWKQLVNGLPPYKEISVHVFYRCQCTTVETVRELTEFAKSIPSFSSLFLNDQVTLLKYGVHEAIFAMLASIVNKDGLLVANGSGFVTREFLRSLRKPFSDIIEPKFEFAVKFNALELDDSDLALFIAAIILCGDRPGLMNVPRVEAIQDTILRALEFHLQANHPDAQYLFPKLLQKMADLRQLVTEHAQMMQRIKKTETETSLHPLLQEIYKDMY
Glucocorticoid receptor (Homo sapiens), sequence (P04150 whole entry, looked up): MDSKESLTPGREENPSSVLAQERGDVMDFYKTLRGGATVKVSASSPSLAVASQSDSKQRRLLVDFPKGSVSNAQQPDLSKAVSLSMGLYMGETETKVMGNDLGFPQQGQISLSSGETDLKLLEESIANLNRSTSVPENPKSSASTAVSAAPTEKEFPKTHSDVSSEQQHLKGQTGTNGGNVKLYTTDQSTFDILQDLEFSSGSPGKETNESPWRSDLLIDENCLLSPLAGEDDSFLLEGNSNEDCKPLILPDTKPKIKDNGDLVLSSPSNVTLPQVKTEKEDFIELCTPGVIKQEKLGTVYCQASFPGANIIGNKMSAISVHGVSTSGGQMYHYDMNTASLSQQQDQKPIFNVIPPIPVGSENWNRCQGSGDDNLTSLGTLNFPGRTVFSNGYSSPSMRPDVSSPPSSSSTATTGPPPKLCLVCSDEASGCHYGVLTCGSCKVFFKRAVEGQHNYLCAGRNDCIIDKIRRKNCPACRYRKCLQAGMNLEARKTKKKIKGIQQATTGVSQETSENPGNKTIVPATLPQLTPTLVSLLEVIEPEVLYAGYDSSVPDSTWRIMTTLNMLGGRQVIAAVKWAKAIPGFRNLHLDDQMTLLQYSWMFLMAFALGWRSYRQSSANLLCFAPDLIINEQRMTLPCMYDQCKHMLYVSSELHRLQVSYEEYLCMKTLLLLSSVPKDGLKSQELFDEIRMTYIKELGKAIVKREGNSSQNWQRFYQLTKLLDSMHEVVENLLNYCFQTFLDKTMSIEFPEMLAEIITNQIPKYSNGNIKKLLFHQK
Thyroid hormone receptor beta (Homo sapiens), sequence (P10828 whole entry, looked up): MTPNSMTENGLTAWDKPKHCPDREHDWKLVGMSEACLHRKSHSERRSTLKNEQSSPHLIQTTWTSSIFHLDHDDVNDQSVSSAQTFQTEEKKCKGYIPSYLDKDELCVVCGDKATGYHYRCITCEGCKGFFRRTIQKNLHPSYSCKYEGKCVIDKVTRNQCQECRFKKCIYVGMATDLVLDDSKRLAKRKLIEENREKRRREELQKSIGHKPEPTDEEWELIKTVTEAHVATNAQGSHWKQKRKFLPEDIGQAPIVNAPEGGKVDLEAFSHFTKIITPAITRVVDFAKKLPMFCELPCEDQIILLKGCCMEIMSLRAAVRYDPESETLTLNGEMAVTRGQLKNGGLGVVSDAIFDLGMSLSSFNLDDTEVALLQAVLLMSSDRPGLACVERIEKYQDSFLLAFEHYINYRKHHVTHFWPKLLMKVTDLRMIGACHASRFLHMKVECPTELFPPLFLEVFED
Vitamin D3 receptor (Homo sapiens), sequence (P11473 whole entry, looked up): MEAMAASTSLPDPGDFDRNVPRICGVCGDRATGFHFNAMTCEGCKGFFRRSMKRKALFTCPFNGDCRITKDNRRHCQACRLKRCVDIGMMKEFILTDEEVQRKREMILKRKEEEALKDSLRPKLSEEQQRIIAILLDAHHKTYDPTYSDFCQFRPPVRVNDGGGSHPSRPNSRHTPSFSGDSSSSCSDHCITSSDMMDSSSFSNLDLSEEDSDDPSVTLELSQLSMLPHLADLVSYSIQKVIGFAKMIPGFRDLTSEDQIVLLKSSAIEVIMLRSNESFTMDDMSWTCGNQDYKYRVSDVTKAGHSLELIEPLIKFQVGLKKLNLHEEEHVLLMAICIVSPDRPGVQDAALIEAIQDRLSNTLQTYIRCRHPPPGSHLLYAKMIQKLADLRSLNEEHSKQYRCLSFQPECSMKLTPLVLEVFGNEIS
Bile acid receptor (Homo sapiens), sequence (Q96RI1 whole entry, looked up): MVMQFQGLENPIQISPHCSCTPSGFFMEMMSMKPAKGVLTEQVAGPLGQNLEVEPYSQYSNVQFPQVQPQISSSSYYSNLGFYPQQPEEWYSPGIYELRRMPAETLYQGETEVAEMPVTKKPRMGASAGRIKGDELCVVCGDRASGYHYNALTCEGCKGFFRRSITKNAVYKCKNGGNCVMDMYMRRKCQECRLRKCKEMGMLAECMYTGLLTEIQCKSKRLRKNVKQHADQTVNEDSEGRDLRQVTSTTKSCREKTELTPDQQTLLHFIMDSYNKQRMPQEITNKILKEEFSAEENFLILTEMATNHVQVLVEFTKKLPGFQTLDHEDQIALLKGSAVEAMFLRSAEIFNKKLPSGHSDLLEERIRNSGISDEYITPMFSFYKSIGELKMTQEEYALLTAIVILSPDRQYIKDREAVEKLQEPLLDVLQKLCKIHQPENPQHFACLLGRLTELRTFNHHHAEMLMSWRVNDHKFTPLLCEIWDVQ
Androgen receptor (Homo sapiens), sequence (P10275 whole entry, looked up): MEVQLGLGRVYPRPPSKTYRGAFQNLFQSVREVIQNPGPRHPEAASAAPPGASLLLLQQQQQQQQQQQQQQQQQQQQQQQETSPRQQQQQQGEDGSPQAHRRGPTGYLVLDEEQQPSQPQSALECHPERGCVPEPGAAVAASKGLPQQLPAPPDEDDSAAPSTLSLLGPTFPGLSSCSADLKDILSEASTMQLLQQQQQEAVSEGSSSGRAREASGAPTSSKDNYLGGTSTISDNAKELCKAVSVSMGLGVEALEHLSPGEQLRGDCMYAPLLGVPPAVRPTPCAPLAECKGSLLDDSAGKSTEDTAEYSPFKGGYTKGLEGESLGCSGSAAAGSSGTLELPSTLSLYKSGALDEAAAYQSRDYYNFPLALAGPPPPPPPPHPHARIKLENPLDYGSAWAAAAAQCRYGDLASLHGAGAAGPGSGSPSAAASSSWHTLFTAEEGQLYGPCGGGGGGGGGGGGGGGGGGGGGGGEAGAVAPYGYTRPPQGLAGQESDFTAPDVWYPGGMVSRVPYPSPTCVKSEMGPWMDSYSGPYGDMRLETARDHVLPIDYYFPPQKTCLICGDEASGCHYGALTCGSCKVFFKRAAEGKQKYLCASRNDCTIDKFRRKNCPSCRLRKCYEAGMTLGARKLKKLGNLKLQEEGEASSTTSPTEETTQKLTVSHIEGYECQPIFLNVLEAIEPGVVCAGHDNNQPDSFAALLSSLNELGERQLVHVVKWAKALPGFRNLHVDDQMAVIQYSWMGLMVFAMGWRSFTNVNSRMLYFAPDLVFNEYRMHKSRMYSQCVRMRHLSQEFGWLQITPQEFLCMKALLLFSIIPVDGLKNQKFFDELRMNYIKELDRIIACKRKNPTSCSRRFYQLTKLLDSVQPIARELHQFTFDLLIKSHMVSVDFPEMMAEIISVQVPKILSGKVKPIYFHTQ

| SMILES | activation [1] | Potency [2] | max response [3] | Potency [4] | outcome [5] | activity change % (negative = inhibition) [6] | activation [7] | outcome [8] | Potency [9] | Potency [10] | activation [11] | activation [12] |
| --- | --- | --- | --- | --- | --- | --- | --- | --- | --- | --- | --- | --- |
| CNC(=O)O/N=C(\SC)C(=O)N(C)C | -0.759% (inactive) | inactive | 22.2% | inactive | inactive | 0.203% (inactive) | -1.34% (inactive) | inactive | – | – | – | – |
| CC(C)(C#N)N=NC(C)(C)C#N | – | – | 3.24% | inactive | – | – | – | inactive | inactive | – | – | – |
| C=CC(=O)NCO | -1.79% (inactive) and 14.2% (inactive) | inactive | 1.4% | inactive | – | 0.0569% (inactive) | – | inactive | 501 µM (active) | inactive | -0.576% (inactive) and 6.11% (inactive) | – |
| COP(=O)(OC)O/C(C)=C/C(=O)N(C)C | – | – | -17.4% | inactive | – | – | -1.74% (inactive) | inactive | – | – | – | – |
| CCCCC(C#N)(Cn1cncn1)c1ccc(Cl)cc1 (stereo unspecified) | – | – | 26.8% | inactive | – | 6.16% (inactive) and 3.62% (inactive) | – | – | – | – | -4.2% (inactive) and -7.49% (inactive) | – |
| O=[As](O)(O)O | -0.986% (inactive) | inactive | 6.63% | inactive | – | -13.2% (inactive) | -0.92% (inactive) | inactive | – | inactive | – | – |
| CCOP(=O)(OCC)SCSCC | 6.75% (inactive) | inactive | -57% | inactive | inactive | 4.37% (inactive) | -2% (inactive) | – | inactive | inactive | – | -0.362% (inactive) |
| CCOP(=O)(OCC)SCCSCC | – | – | – | – | – | -4.38% (inactive) | 0.345% (inactive) | inactive | – | – | – | – |
| Brc1c(Br)c(Br)c(Br)c(Br)c1Br | – | – | -24.6% | inactive | – | – | -0.808% (inactive) | inactive | – | – | -0.0722% (inactive) | – |
| COc1nc(C)nc(NC(=O)NS(=O)(=O)c2ccccc2Cl)n1 | – | – | – | – | inactive | – | – | inactive | inactive | – | -6.7% (inactive) | – |
| CCN(CC)c1nc(C)cc(OP(=S)(OC)OC)n1 | – | – | 56.7% | inactive | inactive | -11.6% (inactive) | 0.586% (inactive) | inactive | – | – | 19.3% (inactive) | – |

Source: PubChem BioAssay (NCATS)
